Laboratory results: PubChem BioAssay (NCI)
This is part of a sample that, as a whole, favours compounds with a hit. Of some 79,000 tested, about 15% had one in any assay. Active and inactive are the calls of the source. No stated cut-off is given here; in the data, active means growth inhibition above about 70%; inactive means the rest.

How the values were obtained:
[1] = NCI Yeast Anticancer Drug Screen. Data for the rad52 strain (AID 147);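 further: 0% = growth of vehicle-treated control cultures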; details: S. cerevisiae rad52 mutant growth inhibition, active compounds read high
Outline: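 Compounds are applied to a genetically defined yeast strain lacking normal DNA damage repair, and inhibition of growth is expressed relative to cultures given vehicle only.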

[2] = NCI Yeast Anticancer Drug Screen. Data for the wt1 strain (AID 149);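 further: 0% = growth of vehicle-treated wt1 cultures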; details: S. cerevisiae wt1 strain (SPY 50644) growth inhibition, active compounds read high
Outline: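 Each compound is tested on wt1 yeast and the loss of growth versus vehicle gives the inhibition value.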

[3] = NCI Yeast Anticancer Drug Screen. Data for the rad50EPP+ strain (AID 151);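 further: 0% = growth of vehicle-treated control cultures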; details: S. cerevisiae rad50 mutant strain, active compounds read high
Outline: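 Compounds were applied to the rad50EPP+ yeast strain, which bears a defined DNA repair alteration, and growth inhibition was determined relative to vehicle-treated cultures.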

[4] = NCI Yeast Anticancer Drug Screen. Data for the mgt1 strain (AID 153); details: S. cerevisiae mgt1 mutant growth inhibition, active compounds read high
Outline: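 Strain: mgt1 yeast, one of a set carrying defined DNA damage repair or cell cycle control alterations. Compound-treated growth compared with vehicle.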

[5] = NCI Yeast Anticancer Drug Screen. Data for the rad50 strain (AID 155);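 further: 0% = growth of vehicle-only cultures of the same strain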; details: S. cerevisiae rad50 strain growth inhibition, active compounds read high
Outline: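 Vehicle-treated cultures provide the reference for the growth inhibition reported for compound-exposed, repair-deficient yeast.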

[6] = NCI Yeast Anticancer Drug Screen. Data for the mec2-1 strain (AID 157); details: S. cerevisiae mec2-1 strain, active compounds read high
Outline: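 Strain: mec2-1 (DNA repair/cell cycle alteration). Compound exposure, then growth measured; inhibition expressed relative to vehicle.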

[7] = NCI Yeast Anticancer Drug Screen. Data for the rad14 strain (AID 159);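 further: 0% = growth of vehicle-treated control cultures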; details: S. cerevisiae rad14 strain growth inhibition, active compounds read high
Outline: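 Inhibition of growth is reported for a repair-deficient yeast mutant following compound treatment, calculated relative to cultures that received vehicle.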

[8] = NCI Yeast Anticancer Drug Screen. Data for the sgs1 mgt1 strain (AID 161);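 further: 0% = growth of cultures given vehicle only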; details: S. cerevisiae sgs1 mgt1 strain, active compounds read high
Outline: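 Read-out: growth inhibition vs vehicle controls. Cells: mutant yeast strain deficient in DNA damage repair.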

[9] = NCI Yeast Anticancer Drug Screen. Data for the CLN2oe strain (AID 163);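 further: 0% = growth of vehicle-only control cultures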; details: S. cerevisiae CLN2oe strain, active compounds read high
Outline: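 Growth of a genetically modified yeast strain is measured after compound exposure and compared with cultures given vehicle alone.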

[10] = NCI Yeast Anticancer Drug Screen. Data for the cln2 rad14 strain (AID 165);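 further: 0% = growth equal to vehicle treated cultures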; details: S. cerevisiae cln2 rad14 strain, active compounds read high
Outline: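 Compounds are applied to the cln2 rad14 yeast strain, and growth is then compared with that of vehicle-treated cultures to give inhibition.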

[11] = NCI Yeast Anticancer Drug Screen. Data for the bub3 strain (AID 167); details: S. cerevisiae bub3 mutant strain, active compounds read high
Outline: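 Mutant yeast screening strain plus compound; vehicle-treated cultures serve as the 0% inhibition reference.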

[12] = NCI Yeast Anticancer Drug Screen. Data for the wt2 strain (AID 169); details: S. cerevisiae wt2 strain growth inhibition, active compounds read high
Outline: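 This strain belongs to a panel of yeast strains with defined genetic alterations in DNA damage repair or cell cycle control. Compounds are applied, and growth inhibition is measured against vehicle-treated cultures.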

[13] = NCI Yeast Anticancer Drug Screen. Data for the mlh1 strain (AID 171);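 further: 0% = growth of vehicle-treated control cultures of the same strain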; details: S. cerevisiae mlh1 strain growth inhibition, active compounds read high
Outline: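 Growth of the mutant yeast strain after compound exposure, expressed as inhibition relative to vehicle-only controls.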

[14] = NCI Yeast Anticancer Drug Screen. Data for the sgs1 strain (AID 173);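 further: 0% = growth of vehicle-only control cultures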; details: S. cerevisiae sgs1 mutant, active compounds read high
Outline: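 Growth of a yeast strain bearing a defined genetic alteration is measured after compound treatment. Inhibition is expressed relative to vehicle-only controls.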

[15] = NCI Yeast Anticancer Drug Screen. Data for the mlh1 rad18 strain (AID 175); details: S. cerevisiae mlh1 rad18 strain growth inhibition, active compounds read high
Outline: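 Read-out is yeast growth inhibition, calculated against vehicle-only controls. The compound was applied to a strain engineered with DNA damage repair alterations.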

[16] = NCI Yeast Anticancer Drug Screen. Data for the rad18 strain (AID 177); details: S. cerevisiae rad18 mutant growth inhibition, active compounds read high
Outline: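 Growth of the mutant yeast strain after compound exposure, normalised to vehicle-only cultures.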

[17] = at 5.0 µM (retest, dose inferred, filed as 0.5)
[18] = at 50.0 µM (retest, dose inferred, filed as 5.0)

Measured: growth inhibition

Cc1ccc(S/C(=C\C(=O)O)c2ccccc2)cc1
inactive: [1]; at 1.2 µM 2% | [1]; at 3.7 µM 7% | [1]; at 11.0 µM 12% | [1]; at 33.0 µM 28% | [1]; at 100.0 µM 46% | [2]; at 1.2 µM -6% | [2]; at 3.7 µM -7% | [2]; at 11.0 µM -8% | [2]; at 33.0 µM -2% | [2]; at 100.0 µM 10% | [3]; at 1.2 µM -6% | [3]; at 3.7 µM 2% | [3]; at 11.0 µM 15% | [3]; at 33.0 µM 25% | [3]; at 100.0 µM 52% | [4]; at 1.2 µM -4% | [4]; at 3.7 µM -5% | [4]; at 11.0 µM -3% | [4]; at 33.0 µM 4% | [4]; at 100.0 µM 32% | [5]; at 1.2 µM 2% | [5]; at 3.7 µM 4% | [5]; [17] -16% | [5]; at 11.0 µM 13% | [5]; at 33.0 µM 30% | [5]; [18] 47% | [5]; at 50.0 µM 41.9% | [5]; at 100.0 µM 52% | [6]; at 1.2 µM -6% | [6]; at 3.7 µM -3% | [6]; [17] -15% | [6]; at 11.0 µM -4% | [6]; at 33.0 µM 8% | [6]; [18] -1% | [6]; at 50.0 µM 28.9% | [6]; at 100.0 µM 25% | [7]; at 1.2 µM -1% | [7]; at 3.7 µM 3% | [7]; at 11.0 µM 7% | [7]; at 33.0 µM 17% | [7]; at 100.0 µM 34% | [8]; [17] -12% | [8]; [18] 52% | [8]; at 50.0 µM 64.8% | [9]; at 1.2 µM 1% | [9]; at 3.7 µM -2% | [9]; at 11.0 µM 5% | [9]; at 33.0 µM 16% | [9]; at 100.0 µM 35% | [10]; [17] -6% | [10]; [18] 29% | [10]; at 50.0 µM 47.5% | [11]; at 1.2 µM -4% | [11]; at 3.7 µM -4% | [11]; [17] -2% | [11]; at 11.0 µM -4% | [11]; at 33.0 µM 6% | [11]; [18] 66% | [11]; at 50.0 µM 39.5% | [11]; at 100.0 µM 19% | [12]; at 1.2 µM -10% | [12]; at 3.7 µM -11% | [12]; at 11.0 µM -7% | [12]; at 33.0 µM -3% | [12]; at 100.0 µM 11% | [13]; at 1.2 µM -6% | [13]; at 3.7 µM 0% | [13]; at 11.0 µM 6% | [13]; at 33.0 µM 20% | [13]; at 100.0 µM 38% | [14]; at 1.2 µM 4% | [14]; at 3.7 µM -4% | [14]; at 11.0 µM 12% | [14]; at 33.0 µM 25% | [14]; at 100.0 µM 50% | [15]; [17] -29% | [15]; at 50.0 µM 38% | [16]; at 1.2 µM -4% | [16]; at 3.7 µM 4% | [16]; at 11.0 µM 7% | [16]; at 33.0 µM 20% | [16]; at 100.0 µM 50%
active: [15]; [18] 72%

CC12C(=O)OC(=O)C(c3ccccc31)c1ccccc12
inactive: [1]; at 1.2 µM -8% | [1]; at 3.7 µM -2% | [1]; at 11.0 µM -12% | [1]; at 33.0 µM -4% | [1]; at 100.0 µM 3% | [2]; at 1.2 µM 2% | [2]; at 3.7 µM -2% | [2]; at 11.0 µM 4% | [2]; at 33.0 µM 2% | [2]; at 100.0 µM 9% | [3]; at 1.2 µM -11% | [3]; at 3.7 µM -25% | [3]; at 11.0 µM -30% | [3]; at 33.0 µM 19% | [3]; at 100.0 µM 9% | [4]; at 1.2 µM -7% | [4]; at 3.7 µM -9% | [4]; at 11.0 µM -5% | [4]; at 33.0 µM -4% | [4]; at 100.0 µM -6% | [5]; at 1.2 µM -18% | [5]; at 3.7 µM -17% | [5]; [17] 43% | [5]; at 11.0 µM -16% | [5]; at 33.0 µM -16% | [5]; [18] 21% | [5]; at 100.0 µM 20% | [6]; at 1.2 µM -5% | [6]; at 3.7 µM -6% | [6]; [17] 47% | [6]; at 11.0 µM -5% | [6]; at 33.0 µM -5% | [6]; [18] 28% | [6]; at 100.0 µM -2% | [7]; at 1.2 µM -4% | [7]; at 3.7 µM -9% | [7]; at 11.0 µM 0% | [7]; at 33.0 µM 2% | [7]; at 100.0 µM 8% | [8]; [17] 33% | [8]; [18] 21% | [9]; at 1.2 µM -9% | [9]; at 3.7 µM -8% | [9]; at 11.0 µM -10% | [9]; at 33.0 µM -11% | [9]; at 100.0 µM -10% | [10]; [17] 9% | [10]; [18] 5% | [11]; at 1.2 µM -7% | [11]; at 3.7 µM -5% | [11]; [17] 28% | [11]; at 11.0 µM -8% | [11]; at 33.0 µM -5% | [11]; [18] 49% | [11]; at 50.0 µM 68.1% | [11]; at 100.0 µM 2% | [12]; at 1.2 µM -7% | [12]; at 3.7 µM -5% | [12]; at 11.0 µM 11% | [12]; at 33.0 µM 9% | [12]; at 100.0 µM 7% | [13]; at 1.2 µM -11% | [13]; at 3.7 µM -9% | [13]; at 11.0 µM -7% | [13]; at 33.0 µM -6% | [13]; at 100.0 µM -6% | [14]; at 1.2 µM -12% | [14]; at 3.7 µM -8% | [14]; at 11.0 µM -1% | [14]; at 33.0 µM 2% | [14]; at 100.0 µM 11% | [15]; [17] 58% | [15]; [18] 54% | [16]; at 1.2 µM -8% | [16]; at 3.7 µM -10% | [16]; at 11.0 µM -5% | [16]; at 33.0 µM 0% | [16]; at 100.0 µM -7%
active: [5]; at 50.0 µM 98.3% | [6]; at 50.0 µM 91% | [8]; at 50.0 µM 97.2% | [10]; at 50.0 µM 76.2% | [15]; at 50.0 µM 93.6%
